Screens from PubChem.
The list is not random: actives were taken first. Their share in the collection is about 2.9%.
PLC-gamma1 inh – PLC-gamma1 (human) inhibition, primary screen; purified PLC-gamma1, fluorogenic substrate, fluorescence; P19174; AID 720700; 0.84% of 370,000 active; inhibition, % at 12.2 µM; in the data active = inhibition above about 9.5%
ADAM10 inh – inhibitors of human ADAM10; 0.62% of 370,000 active; O14672; recombinant ADAM10, EDANS/DABCYL FRET peptide cleavage, 3 h; inhibition, % at 7 µM;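 active = inhibition above a per-campaign cutoff equal to the mean of compounds falling between control-based bounds plus 3 SD, cut at about 20% in these data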
ADAM17 inh – inhibitors of human ADAM17. inhibition, % at 6.95 µM. P78536. recombinant ADAM17, EDANS/DABCYL FRET peptide cleavage. AID 720648. 0.83% of 370,000 active;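 active = inhibition above the mean of compounds lying between control limits plus 3 SD, set per campaign, cut at about 8.5% in these data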
Target sequence (P78536 215-824 limits assumed): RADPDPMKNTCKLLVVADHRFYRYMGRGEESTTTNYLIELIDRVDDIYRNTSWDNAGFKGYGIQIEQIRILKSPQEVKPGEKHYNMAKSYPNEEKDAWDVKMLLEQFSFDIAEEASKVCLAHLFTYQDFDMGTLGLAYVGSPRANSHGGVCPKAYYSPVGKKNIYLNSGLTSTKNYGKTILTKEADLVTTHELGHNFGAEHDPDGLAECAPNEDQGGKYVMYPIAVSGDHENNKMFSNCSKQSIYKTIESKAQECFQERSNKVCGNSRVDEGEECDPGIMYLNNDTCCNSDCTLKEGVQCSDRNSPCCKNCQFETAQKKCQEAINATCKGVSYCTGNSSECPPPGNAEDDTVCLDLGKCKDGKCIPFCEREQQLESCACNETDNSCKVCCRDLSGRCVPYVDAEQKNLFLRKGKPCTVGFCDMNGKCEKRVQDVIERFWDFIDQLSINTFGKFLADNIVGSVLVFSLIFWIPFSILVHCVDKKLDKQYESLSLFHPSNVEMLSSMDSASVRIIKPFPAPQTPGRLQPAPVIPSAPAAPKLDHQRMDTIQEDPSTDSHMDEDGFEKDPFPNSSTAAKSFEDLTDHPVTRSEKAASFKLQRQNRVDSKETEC
KLK7 zymogen act – activators of human kallikrein-7 zymogen; P49862; 0.9% of 370,000 active; activation, % at 7 µM; purified proKLK7, EDANS-DABCYL substrate fluorescence; 100% is mature enzyme control, 0% vehicle; AID 652039;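 active = activation above the mean of all tested compounds plus 3 SD, computed per campaign excluding outliers beyond control limits, cut at about 13% in these data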
PLC-beta3 inh – blocks human PLC-beta3 enzyme activity. Q01970. Purified PLC-beta3, fluorogenic substrate, fluorescence. inhibition, % at 12.2 µM. 0.18% of 370,000 active. AID 720704
PLCgamma1 ctr – inhibits human PLC-gamma1 in PLC-beta3 counter-screen. shares compounds with PLC-gamma1 inh. purified PLC-gamma1, fluorogenic substrate, fluorescence. inhibition, % at 12.3 µM. 3.1% of 3,300 active; in the data active = inhibition above about 9.5%
PLCbeta3 conf – confirmation of human PLC-beta3 inhibitors | purified PLC-beta3, fluorogenic substrate fluorescence | inhibition, % at 12.3 µM | shares compounds with PLC-gamma1 inh | 1% of 3,300 active
Each line names hits and unclear results; the compound was inactive in the other large screens (follow-up assays come after a bar, where shown). Cut-off read from the data, not from the text of the source, unless noted: active = inhibition above about 11%; inactive = the rest.

C[C@H](O)[C@@H]1C(=O)N2CCc3c([nH]c4ccccc34)[C@@H]2C[C@@H]1N(C)C(=O)Nc1cccc2ccccc12	none
O=C(COc1ccc(S(=O)(=O)N2CCCC2)cc1Cl)NC1CCCC1	PLC-gamma1 inh 13 | PLCgamma1 ctr inactive | PLCbeta3 conf inactive
N#Cc1c(-c2ccco2)cc(C2CC2)nc1N	none
COc1ccccc1NC(=O)Nc1ccc2c(c1)OCCO2	PLC-beta3 inh 11.7 | PLCgamma1 ctr inactive | PLCbeta3 conf inactive
COCCCNC(=O)CS(=O)Cc1nc(-c2cccc(OC)c2)oc1C (stereo unspecified)	PLC-gamma1 inh 66.1 | PLCgamma1 ctr inactive | PLCbeta3 conf inactive
Cc1ccc(C=Nc2ccccc2C(=O)Nc2ccccc2)cc1	none
Cc1cc(C(=O)N/N=C/c2ccc(O)c([N+](=O)[O-])c2)n[nH]1	PLC-gamma1 inh 10 | PLCgamma1 ctr inactive | PLCbeta3 conf inactive
O=C(N/C=N/O)C1=NOC(CNc2ncc(C(F)(F)F)cc2Cl)C1 (stereo unspecified)	PLC-gamma1 inh 10 | PLCgamma1 ctr inactive | PLCbeta3 conf inactive
CCOP(=O)(OCC)C(NC(=O)Nc1ccccc1)C(N)=O (stereo unspecified)	PLC-beta3 inh 11 | PLCgamma1 ctr inactive | PLCbeta3 conf inactive
Cc1ccc2nc(N3CCC(C(=O)O)CC3)nc(-c3ccccc3)c2c1	none
CCCc1cc(-n2ccnc2)n2c(nc3ccccc32)c1C#N	none
Cc1cc(C)c(C#N)c(OCC2CCCO2)n1 (stereo unspecified)	PLC-beta3 inh 11.1 | PLCgamma1 ctr inactive | PLCbeta3 conf inactive
CCOC(=O)[C@H]1[C@H]2COc3ccccc3[C@@H]2N2C(=O)CNC(=O)[C@@]12C	PLC-beta3 inh 13 | PLCgamma1 ctr inactive | PLCbeta3 conf inactive
O=C(NCc1ccco1)c1ccc(CNc2c(N3CCCCC3)c(=O)c2=O)cc1	PLC-beta3 inh 11 | PLCgamma1 ctr inactive | PLCbeta3 conf inactive
COC(=O)c1ccc(C)c(NC(=O)Cn2cnc3ccccc3c2=O)c1	PLC-beta3 inh 11 | PLCgamma1 ctr inactive | PLCbeta3 conf inactive
NS(=O)(=O)c1ccc(CCNC(=O)C(=O)NCC2OCCN2S(=O)(=O)c2cc(F)ccc2F)cc1 (stereo unspecified)	none
Clc1cccc(Oc2cnc3ccccc3n2)c1	none
CC(C)c1ccc(S(=O)(=O)N2CCN(C(=O)CCNS(=O)(=O)c3ccccc3F)CC2)cc1	PLC-gamma1 inh 18 | PLCgamma1 ctr inactive | PLCbeta3 conf inactive
Cc1ccc(SCC(=O)OCC(=O)N(C)CC(=O)Nc2ccc(F)cc2)cc1	none
Cc1cc(C)cc(N(CC(=O)NCc2ccco2)C(=O)CCC(=O)Nc2ccccn2)c1	PLC-gamma1 inh 11 | PLCgamma1 ctr inactive | PLCbeta3 conf inactive
Cc1ccccc1S(=O)(=O)Cc1ccc(C(=O)N2CC(C)CC(C)C2)o1 (stereo unspecified)	none
Cc1ccc(/C=N/NC(=O)CSc2nc3ccccc3c(=O)n2-c2ccccc2C)s1	none
Cc1ccc(C(=O)CSc2nnnn2-c2ccccc2)o1	PLC-gamma1 inh 11 | PLCgamma1 ctr inactive | PLCbeta3 conf inactive
Cn1c(SCC(=O)N2CCOCC2)nnc1-c1ccccc1	PLC-beta3 inh 12 | PLCgamma1 ctr inactive | PLCbeta3 conf inactive
CN(Cc1cccc(Cl)c1Cl)C(=O)CCNC(=O)c1ccco1	PLC-gamma1 inh 11.8 | PLCgamma1 ctr inactive | PLCbeta3 conf inactive
CC1CCc2cc(F)ccc2N1C(=O)CSc1nnc2c3ccccc3n(C)c2n1 (stereo unspecified)	PLC-gamma1 inh 9.7 | PLCgamma1 ctr inactive | PLCbeta3 conf inactive
O=C(Nc1cccc(C(F)(F)F)c1)c1cccnc1N1CCN(CCO)CC1	none
COc1ccccc1C(=O)Nc1ccccc1N1CCN(S(C)(=O)=O)CC1	PLC-gamma1 inh 11.3 | PLCgamma1 ctr inactive | PLCbeta3 conf inactive
O=C(NC1CCN(Cc2ccccc2)CC1)c1cccc(NS(=O)(=O)c2ccc(Br)cc2)c1	none
COc1ccc(CCn2c(=N)c(C(=O)NCc3ccco3)cc3c(=O)n4ccccc4nc32)cc1OC	none
NCCOc1cnn(-c2ccccc2Cl)c(=O)c1Cl	none
CC(=O)N1CCCc2cc(S(=O)(=O)N(C)Cc3ccccc3)ccc21	PLC-gamma1 inh 9.8 | PLCgamma1 ctr inactive | PLCbeta3 conf inactive
COc1ccccc1N1CCN(S(=O)(=O)CCNC(=O)CCc2ccccc2)CC1	PLC-gamma1 inh 9.7 | PLCgamma1 ctr inactive | PLCbeta3 conf inactive
CCOC(=O)CSc1nnc(Cn2c(=O)sc3ccccc32)n1-c1ccccc1C	PLC-beta3 inh 11 | PLCgamma1 ctr 9.5 | PLCbeta3 conf inactive
COc1ccc(-c2cnc3c(NC=O)cc(-c4ccccc4)cn23)cc1OC	none
COc1ccc(C)cc1N1CC(C(=O)Nc2ccccc2N2CCCCC2)CC1=O (stereo unspecified)	none
Cc1ccc(-c2cc(N)n(-c3ccc(F)cc3)n2)cc1	PLC-gamma1 inh 12.9 | PLCgamma1 ctr inactive | PLCbeta3 conf inactive
O=C(OCc1ccccc1)[C@H](Cc1ccccc1)NC(=O)[C@@H]1CC=C[C@@H]2CCN(Cc3ccc(Cl)cc3)C(=O)[C@@H]21	none (no result: KLK7 zymogen act)
CCOC(=O)C1(CC2CCCCO2)CCN(S(=O)(=O)c2c(C)nn(C)c2C)CC1 (stereo unspecified)	PLC-gamma1 inh 12.9, PLC-beta3 inh 13.1 | PLCgamma1 ctr inactive | PLCbeta3 conf inactive
CCN(CC)C(=O)C1=C(C)N(CCCN2CCCC2=O)C(=O)C(CC(=O)NCCCCc2ccccc2)C1 (stereo unspecified)	PLC-gamma1 inh 9.8 | PLCgamma1 ctr inactive | PLCbeta3 conf inactive
C[C@H]1CC[C@@]2(O[C@@H](CCO)C[C@@H](O)[C@@H]2O)O1	none
CS(=O)(=O)c1nc(-c2ccc(Br)cc2)n[nH]1	PLC-gamma1 inh 18.2 | PLCgamma1 ctr 14.7 | PLCbeta3 conf inactive
S=C(Nc1ccc2nc(-c3ccccn3)c(-c3ccccn3)nc2c1)N1CCCCCC1	none
COC(=O)C1=C(C)N(Cc2ccccc2)C(=NCCc2ccccn2)N[C@H]1c1cccc(F)c1	none
COC(=O)C1=C(C)NC(=O)NC1c1ccccc1Cl (stereo unspecified)	PLC-gamma1 inh 11.3 | PLCgamma1 ctr inactive | PLCbeta3 conf inactive
Cc1ccc(CN2CCN(CC(=O)NCCCN3CCN(c4ccc(F)cc4)CC3)C2=O)cc1	none
COc1ccc(C(=O)OCC(=O)NC2CCCC2)c(OC)c1OC	none
CCN(CC)C(=O)COc1c(-c2ccco2)oc2ccccc2c1=O	none
Cc1ccc(CCP(=O)(O)CN2CCOCC2)cn1	none
